Bead autofluor: compound fluorescence in toxin protease inhibitor counterscreen | compound autofluorescence counterscreen, microsphere flow cytometry; hits give high values | fluorescence intensity (concentration not given with the values) | 360,000 compounds, 3.1% hits | AID 624483; in the data active = fluorescence intensity above about 16000; inconclusive = no clear call, values can overlap the other calls
BoNT-A LC inh2: inhibitors of Botulinum neurotoxin A light chain protease | multiplex microsphere protease substrate cleavage, flow cytometry | inhibition, % at 10 µM | 360,000 compounds, 0.17% hits | AID 588499
BoNT F protease: BoNT F light chain protease inhibition; 360,000 compounds, 0.22% hits; inhibition, % at 10 µM; Multiplex microsphere protease cleavage assay, flow cytometry; in the data active = inhibition above about 35%, passing the limit was not always enough; inconclusive = no clear call, values can overlap the other calls
Anthrax LF inh2: anthrax lethal factor protease inhibition. P15917. multiplex microsphere protease cleavage assay, LF. inhibition, % at 10 µM. 360,000 compounds, 0.12% hits. AID 588501
Target sequence (P15917 whole entry, looked up): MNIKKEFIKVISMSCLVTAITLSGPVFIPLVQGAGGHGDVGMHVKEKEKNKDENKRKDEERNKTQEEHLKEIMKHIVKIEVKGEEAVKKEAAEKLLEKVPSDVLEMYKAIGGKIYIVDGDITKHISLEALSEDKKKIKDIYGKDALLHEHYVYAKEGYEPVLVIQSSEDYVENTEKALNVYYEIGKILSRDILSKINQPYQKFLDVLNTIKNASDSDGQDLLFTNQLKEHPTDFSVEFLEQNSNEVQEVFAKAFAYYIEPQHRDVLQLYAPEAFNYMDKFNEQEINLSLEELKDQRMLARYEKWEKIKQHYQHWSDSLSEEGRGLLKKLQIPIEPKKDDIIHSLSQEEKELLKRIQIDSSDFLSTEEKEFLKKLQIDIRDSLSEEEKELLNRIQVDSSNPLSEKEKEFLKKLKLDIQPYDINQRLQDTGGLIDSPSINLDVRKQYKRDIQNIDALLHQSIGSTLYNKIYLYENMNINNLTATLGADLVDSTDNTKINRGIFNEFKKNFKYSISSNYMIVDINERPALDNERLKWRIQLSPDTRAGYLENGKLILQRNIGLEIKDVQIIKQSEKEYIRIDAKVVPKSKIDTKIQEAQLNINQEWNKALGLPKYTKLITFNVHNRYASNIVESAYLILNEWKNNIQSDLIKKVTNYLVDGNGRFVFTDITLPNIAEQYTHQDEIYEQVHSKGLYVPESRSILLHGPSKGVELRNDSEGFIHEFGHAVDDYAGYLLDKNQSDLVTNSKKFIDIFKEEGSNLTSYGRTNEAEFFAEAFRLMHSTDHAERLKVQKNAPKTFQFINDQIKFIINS
Each line names hits and unclear results; the compound was inactive in the other large screens. Shown are actives, neighbours in structure and some others; about 3.5% of the full set was active somewhere. Cut-off read from the data, not from the text of the source, unless noted: active = inhibition above about 30%; inconclusive = no clear call, values can overlap the other calls; inactive = below that.

C=CCn1c(O)c(C(CC)=NCCc2ccccc2)c(=O)[nH]c1=O	Bead autofluor 22909, BoNT-A LC inh2 inconclusive
COc1ccc(S(=O)(=O)N2CCc3ccccc32)cc1C(=O)Nc1ccc(NC(C)=O)cc1	none
O=C1/C(=C\c2ccc(-c3ccccc3Cl)o2)SC(=S)N1CC1CCCO1 (stereo not drawn)	BoNT-A LC inh2 189, Anthrax LF inh2 59
O=C(Nc1ccc2c(c1)CCC2)C1COc2ccccc2O1 (stereo not drawn)	Bead autofluor 23530
O=C(Nc1nccs1)Oc1ccccc1	Bead autofluor 20333, BoNT-A LC inh2 inconclusive
Cc1cccc(CSc2nc3sc(C)c(C)c3c(=O)n2Cc2ccco2)c1	none
C=CCn1c(SCC(=O)c2c(N)n(C)c(=O)n(C)c2=O)nnc1-c1ccoc1C	none
COc1ccc(S(=O)(=O)N(C)c2ccc(C(=O)NCc3ccccn3)cc2)cc1OC	none
C=C1CCCC2OC(CC3=CC4/C(C)=C/CC(C)CC(/C=C(\C)C(O)C5CC(O)C(O)C(CCC(O)/C=C/C(C)=C/CCC6=NCCC(C3)C64C)O5)OC(=O)CC3OC(C(O)C1)C(O)C3O)CC(O)C2O (stereo not drawn)	none
Nc1cc(=O)nc(SCC(=O)N(C2CCCCC2)C2CCCCC2)n1-c1ccccc1	Bead autofluor 16646, BoNT-A LC inh2 inconclusive
Cc1cc(C(=O)Nc2c(F)cc(F)cc2Br)c(C)o1	Bead autofluor 17675
CN(CC(=O)Nc1ccc(F)cc1)C(=O)COC(=O)c1ccc(-c2ccccc2)cc1	none
Cc1ocnc1C(=O)Nc1ccc(Cl)cc1	Bead autofluor 20071
CCOC(=O)c1cnn(-c2ccccc2)c1NC(=O)c1ccc(C)cc1	Bead autofluor 23981
O=C(c1ccccc1)N1CCc2ccccc21	Bead autofluor inconclusive
O=C(NCc1cccnc1)C(C(=O)c1ccc(F)cc1)n1ccccc1=O (stereo not drawn)	Bead autofluor 22039, BoNT-A LC inh2 inconclusive
CCCCC1CCC(C(=O)Nc2ccc(N3CCOCC3)cc2N2CCOCC2)CC1 (stereo not drawn)	none
Cc1noc(C)c1C(=O)Nc1ccc(Cl)cc1C(F)(F)F	Bead autofluor 23519
CC(C)(C)c1ccc(C(=O)NC(Cc2ccccc2)C(=O)O)cc1 (stereo not drawn)	Bead autofluor 22268
Cc1ccc(C)c(N2CCN(C(=O)c3ccc4c(c3)c(C)c(C)n4C)CC2)c1	none
Cc1ccc(-c2nnc3c4ccccc4c(C)nn23)cc1S(=O)(=O)N1CCN(C)CC1	Bead autofluor 20956, BoNT-A LC inh2 inconclusive
CC1(C(=O)O)CCCN1C(=O)c1ccco1 (stereo not drawn)	none
Cc1ccc(CNC(=O)C2CC(=O)OC23CCCC3)c(C)c1 (stereo not drawn)	Bead autofluor 16440
O=S(=O)(NCC1CCCO1)c1ccc(Oc2ccccc2)cc1 (stereo not drawn)	Bead autofluor 21154
CC(=O)c1ccc(S(=O)(=O)N2CCN(S(=O)(=O)c3ccccc3C(F)(F)F)CC2)cc1	none
O=C(CSc1nnc(Cc2ccccc2)n1Cc1ccco1)NC1CCCC1	none
COc1ccccc1NC(=O)Cc1noc(CSc2nnc(C)s2)n1	Bead autofluor 22803
CC1=C(C(=O)c2ccccc2)C(c2cn(-c3ccccc3)nc2-c2ccc(Cl)cc2)NC(=S)N1 (stereo not drawn)	Bead autofluor 19559
Cc1onc(-c2ccccc2Cl)c1C(=O)N1CCCCCC1	none
O=C(c1ccco1)N1CCN(C(=O)c2cnn(-c3ccc(Cl)cc3)c2C2CCNCC2)CC1	none
COc1ccc(CN2C(=O)CCC2(C)c2nnnn2-c2ccc3c(c2)OCCO3)cc1 (stereo not drawn)	none
C(=N\n1cnnc1)/c1ccc(OCc2ccccc2)cc1	none
O=C1c2cccnc2C(O)N1Cc1ccccc1 (stereo not drawn)	none
CCOC(=O)c1cccc(NC(=O)CSc2nc3ccccc3c(=O)n2CC)c1	none
CC1=C([N+](=O)[O-])C(c2ccccc2C(F)(F)F)NC(=O)N1C (stereo not drawn)	BoNT-A LC inh2 inconclusive, BoNT F protease inconclusive
O=C1CC(N2CCC(c3nc4ccccc4[nH]3)CC2)C(=O)N1c1ccccc1F (stereo not drawn)	none
Cc1cccc(N2CCN(C(=O)[C@H](C)N3C(=O)C4CC=CCC4C3=O)CC2)c1C (stereo partly drawn)	none
CN1CCN(S(=O)(=O)c2ccc(C(=O)NC3CCCCC3)cc2)CC1	none
Cc1nc2nc3c(cn2n1)C(=O)CCC3	Bead autofluor 21199
COCCOC(=O)C1=C(C)NC(=O)NC1c1cn(-c2ccccc2)nc1-c1cccs1 (stereo not drawn)	none
O=C(Nc1ccc(C(=O)N2CCCC2)cc1)c1ccccc1F	Bead autofluor 16849
O=C(OCc1ccccc1)Oc1cncc(C(=O)O)c1	Bead autofluor 16938
CC(C)(C)OC(=O)C[C@@H]1C/C=C\C[C@H](CC(=O)N(CCO)Cc2ccccc2)C(=O)N[C@@H](Cc2c[nH]c3ccccc23)COC1=O	none
COc1cc(Cl)c(C)cc1NC(=O)CSc1ccccc1	none
O=C(Nc1ccc(S(=O)(=O)NCCc2ccccc2)cc1)c1ccco1	Bead autofluor 23096
COc1ccc(C)cc1NC(=O)C1CC(=O)OC12CCCCC2 (stereo not drawn)	Bead autofluor 22901
COc1ccc(CCN2C(=O)CC(Sc3ncccc3C(=O)O)C2=O)cc1OC (stereo not drawn)	Bead autofluor 23415
O=S(=O)(Nc1nccs1)c1ccc(NS(=O)(=O)c2cccs2)cc1	Bead autofluor 19362
CCCN(c1ccccc1F)S(=O)(=O)c1c[nH]c(C(=O)OC)c1	none
O=S(=O)(c1ccccc1C(F)(F)F)N1CCN(S(=O)(=O)c2ccccc2C(F)(F)F)CC1	Bead autofluor 22001
COc1cc(NC(=O)C2CC(=O)NC3=C2C(=O)CC(C)(C)C3)c(OC)cc1Cl (stereo not drawn)	Bead autofluor inconclusive, BoNT F protease inconclusive
COc1ccc(S(=O)(=O)NC(C)C(=O)NCc2ccccn2)cc1Cl (stereo not drawn)	none
COCCCNC(=O)C1=CCN(S(=O)(=O)c2ccc(OC)cc2)CC1	none
Clc1ccccc1-c1ccc(/C=N/n2cnnc2)o1	Bead autofluor 16641
Cn1c(=O)c2c(ncn2Cc2cccc(Cl)c2)n(C)c1=O	none
CSc1ccccc1C(=O)N1CCN(S(=O)(=O)c2sc(C(=O)O)c(C)c2C(=O)O)CC1	none
CC(=O)Nc1ccc(S(=O)(=O)NCCc2ccc(F)cc2)cc1	Bead autofluor 19405
N#C/C(=C\c1cccn1S(=O)(=O)c1cccc([N+](=O)[O-])c1)S(=O)(=O)c1ccc(F)cc1	none
O=C(Nc1ccc(-c2nc3ccccc3o2)c(O)c1)c1cc(-n2cnnc2)ccc1Cl	Bead autofluor 21640
CC(=O)Nc1nnc(SCc2cc(=O)c(OC(=O)c3ccccc3)co2)s1	none
CS(=O)(=O)N(CC(=O)NC1CCCCC1)Cc1ccc(Cl)cc1	Bead autofluor 17256
Nn1c(SCC(=O)Nc2ccccc2F)nc2ccccc2c1=O	Bead autofluor 16496, BoNT-A LC inh2 inconclusive
CCOC(=O)CSc1nc(-c2ccccc2)nc2ccccc12	Bead autofluor 21864
Cc1cc(C(=O)NCCC2=CCCCC2)no1	Bead autofluor 25954
COc1cccc(Oc2nnnn2-c2ccccc2)c1	none
CCCC1NC(C(=O)O)Cc2c1[nH]c1ccccc21 (stereo not drawn)	none
CCn1nc(C)c(/C=N/NC(=O)c2nc3nc(C)cc(C)n3n2)c1C	BoNT F protease inconclusive, Anthrax LF inh2 34
CC(Oc1ccc2c(c1)oc(=O)c1ccccc12)C(=O)NCCN1CCOCC1 (stereo not drawn)	none
CCS(=O)(=O)N1CCC(NC(=O)C(Cc2ccc(OC)c(OC)c2)NC(C)=O)CC1 (stereo not drawn)	BoNT F protease inconclusive

Compound activity: PubChem BioAssay, NMMLSC
